# Data taken from the supplement of paper PMC12645437, “Orthogonal IMiD-Degron Pairs Induce Selective Protein Degradation in Cells” (ACS Chemical Biology, 2025).
# The full ranking holds about 8,300 sequences; the median of “log2 fold change of degron read counts, EGFP-low vs EGFP+ sorted cells (limma voom), compound-induced degradation” is about -1.1, and the highest 2% start at about 3.2. The sample holds the highest values, similar sequences and a random draw of the others, so the mix is not that of the screen.
# T1: CRBN, Q96SW2
# T1 chain: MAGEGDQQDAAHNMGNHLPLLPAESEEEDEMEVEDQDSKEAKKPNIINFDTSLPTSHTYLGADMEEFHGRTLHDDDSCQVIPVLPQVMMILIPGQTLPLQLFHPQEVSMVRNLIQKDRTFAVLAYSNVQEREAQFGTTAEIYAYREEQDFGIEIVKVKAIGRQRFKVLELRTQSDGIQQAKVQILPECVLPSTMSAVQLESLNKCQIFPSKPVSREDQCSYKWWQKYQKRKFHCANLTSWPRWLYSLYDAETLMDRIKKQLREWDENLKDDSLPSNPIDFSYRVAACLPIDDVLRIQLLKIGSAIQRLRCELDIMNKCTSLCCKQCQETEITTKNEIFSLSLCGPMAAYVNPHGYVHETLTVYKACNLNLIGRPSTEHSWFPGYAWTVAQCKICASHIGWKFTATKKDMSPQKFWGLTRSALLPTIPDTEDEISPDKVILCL
# Target: T1, CRBN, Q96SW2
# Assay: log2 fold change of degron read counts, EGFP-low vs EGFP+ sorted cells (limma voom), compound-induced degradation; higher = more compound-induced degradation of the degron-EGFP fusion; degrons are variants of IKZF1/3 zinc finger 2; compound dose not given here
# Conditions: Jurkat, 18 h
# [1] = compound: compound 19 (5-tert-butyl-thalidomide)
# [2] = compound: compound 22 (5-morpholino-thalidomide)
# [3] = compound: compound 33 (diphenyl IMiD analogue)
# 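Further: pooled lentiviral library of zinc finger degron-EGFP fusions in mCherry-positive Jurkat cells, FACS-sorted after compound exposure, with degron abundance counted by next-generation sequencing.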
Sequence,log2 fold change of degron read counts [1],log2 fold change of degron read counts [2],log2 fold change of degron read counts [3],log2 fold change of degron read counts (compound: thalidomide)
"FQCNQCGREFTQKGNLLRHIKL [46F_47Q_49N_50Q_52G_53R_54E_55F_67L_, Q9UKT9]",-3.47,-3.04,-3.68,-2.95
"FDCEQCGACFTQKGNLLRHIKL [46F_47D_49E_50Q_52G_53A_54C_55F_67L_, Q9UKT9]",-1.94,-2.86,-2.08,-2.3
"FGCDICGAAFTQKGNLLRHIKL [46F_47G_49D_50I_52G_53A_54A_55F_67L_, Q9UKT9]",1.51,0.584,0.961,-0.234
"LLCPICGFPCTQKGNLLRHIKL [46L_47L_49P_50I_52G_53F_54P_55C_67L_, Q9UKT9]",-0.669,1.1,1.61,2.14
"FDCNQCGATFTQKGNLLRHIKL [46F_47D_49N_50Q_52G_53A_54T_55F_67L_, Q9UKT9]",-2.56,-3.15,-3.02,-2.62
"FWCPICGHRFTQKGNLLRHIKL [46F_47W_49P_50I_52G_53H_54R_55F_67L_, Q9UKT9]",-0.606,0.31,-0.595,-0.478
"LACNQCGFFCTQKGNLLRHIKL [46L_47A_49N_50Q_52G_53F_54F_55C_67L_, Q9UKT9]",-0.913,-1.22,-1.37,-0.847
"FHCEICGRPFTQKGNLLRHIKL [46F_47H_49E_50I_52G_53R_54P_55F_67L_, Q9UKT9]",1.69,0.386,0.306,-0.468
"FTCSVCGHSFTQKGNLLRHIKL [46F_47T_49S_50V_52G_53H_54S_55F_67L_, Q9UKT9]",-2.98,-3.17,-2.89,-2.9
"FCCEVCGARFTQKGNLLRHIKL [46F_47C_49E_50V_52G_53A_54R_55F_67L_, Q9UKT9]",3.05,3.02,1.45,2.9
"FWCEVCGALFTQKGNLLRHIKL [46F_47W_49E_50V_52G_53A_54L_55F_67L_, Q9UKT9]",2.17,2.69,1.86,-0.0715
"FECEVCGARFTQKGNLLRHIKL [46F_47E_49E_50V_52G_53A_54R_55F_67L_, Q9UKT9]",1.13,-0.689,1.27,3.29
"FDCEVCGARFTQKGNLLRHIKL [46F_47D_49E_50V_52G_53A_54R_55F_67L_, Q9UKT9]",3.09,1.52,0.571,2.08
"FFCEVCGARFTQKGNLLRHIKL [46F_47F_49E_50V_52G_53A_54R_55F_67L_, Q9UKT9]",3.78,3.71,1.69,2.19
"FFCEVCGALFTQKGNLLRHIKL [46F_47F_49E_50V_52G_53A_54L_55F_67L_, Q9UKT9]",2.55,2.63,1.79,0.407
"FWCEVCGARFTQKGNLLRHIKL [46F_47W_49E_50V_52G_53A_54R_55F_67L_, Q9UKT9]",3.36,3.82,1.63,1.59
"FYCEVCGARFTQKGNLLRHIKL [46F_47Y_49E_50V_52G_53A_54R_55F_67L_, Q9UKT9]",3.84,3.8,2.26,1.95
"FYCEVCGALFTQKGNLLRHIKL [46F_47Y_49E_50V_52G_53A_54L_55F_67L_, Q9UKT9]",3.18,3.03,2.24,0.431
"FICEVCGARFTQKGNLLRHIKL [46F_47I_49E_50V_52G_53A_54R_55F_67L_, Q9UKT9]",0.108,2.04,1.51,2.6

Sequence,log2 fold change of degron read counts [1],log2 fold change of degron read counts [2],log2 fold change of degron read counts [3],log2 fold change of degron read counts (compound: thalidomide)
"FYCEVCGADFTQKGNLLRHIKL [46F_47Y_49E_50V_52G_53A_54D_55F_67L_, Q9UKT9]",0.695,1.02,0.125,-1.36
"FWCEVCGADFTQKGNLLRHIKL [46F_47W_49E_50V_52G_53A_54D_55F_67L_, Q9UKT9]",-0.303,0.852,-0.582,-1.26
"FLCEVCGAEFTQKGNLLRHIKL [46F_47L_49E_50V_52G_53A_54E_55F_67L_, Q9UKT9]",0.493,-1.2,0.235,1.01
"FYCPICGRSFTQKGNLLRHIKL [46F_47Y_49P_50I_52G_53R_54S_55F_67L_, Q9UKT9]",-1.81,-2.36,-1.67,-2.4
"FHCNQCGHYFTQKGNLLRHIKL [46F_47H_49N_50Q_52G_53H_54Y_55F_67L_, Q9UKT9]",-2.17,-2.71,-2.16,-1.62
"FYCPICGRMFTQKGNLLRHIKL [46F_47Y_49P_50I_52G_53R_54M_55F_67L_, Q9UKT9]",-0.787,-1.23,-0.675,-1.57
"FNCEVCGARFTQKGNLLRHIKL [46F_47N_49E_50V_52G_53A_54R_55F_67L_, Q9UKT9]",2.12,0.955,-0.805,0.249
"FGCEVCGALFTQKGNLLRHIKL [46F_47G_49E_50V_52G_53A_54L_55F_67L_, Q9UKT9]",2.18,0.893,1.4,-0.493
"FMCEVCGARFTQKGNLLRHIKL [46F_47M_49E_50V_52G_53A_54R_55F_67L_, Q9UKT9]",0.167,-0.178,1.48,1.48
"FGCEVCGADFTQKGNLLRHIKL [46F_47G_49E_50V_52G_53A_54D_55F_67L_, Q9UKT9]",-1.71,-2.17,-0.906,-1.3
"FGCEVCGARFTQKGNLLRHIKL [46F_47G_49E_50V_52G_53A_54R_55F_67L_, Q9UKT9]",3.86,2.74,-0.6,1.27
"FACEVCGALFTQKGNLLRHIKL [46F_47A_49E_50V_52G_53A_54L_55F_67L_, Q9UKT9]",1.98,-0.613,-0.457,-1.05
"FACEVCGADFTQKGNLLRHIKL [46F_47A_49E_50V_52G_53A_54D_55F_67L_, Q9UKT9]",1.11,-1.42,-1.53,-1.97
"FVCEVCGARFTQKGNLLRHIKL [46F_47V_49E_50V_52G_53A_54R_55F_67L_, Q9UKT9]",1.35,2.78,0.984,3.25
"FQCEVCGARFTQKGNLLRHIKL [46F_47Q_49E_50V_52G_53A_54R_55F_67L_, Q9UKT9]",-0.109,1.95,1.42,3.71
"FACEVCGARFTQKGNLLRHIKL [46F_47A_49E_50V_52G_53A_54R_55F_67L_, Q9UKT9]",3.91,3.03,-0.415,1.17
"FKCEVCGARFTQKGNLLRHIKL [46F_47K_49E_50V_52G_53A_54R_55F_67L_, Q9UKT9]",-1.76,-3.02,-3.44,-1.87
"FLCEVCGARFTQKGNLLRHIKL [46F_47L_49E_50V_52G_53A_54R_55F_67L_, Q9UKT9]",-0.109,-1.35,-0.123,2.09
